About 1,200 (3.2%) of roughly 38,000 compounds showed an effect of 50% or more. The median lay at about -58%. For the sample, strong results were picked, then their nearest neighbours and some compounds at random.

The subject of this assay is Plasmodium falciparum. Description: Calibr Malaria Delayed Death Assay SOP. Type of assay: functional, organism-based. Also on record: scale not given: in the data most compounds retested in dose-response had high values. The conditions noted are these: concentration 4.99e-06 (unit not given; other assays of the set use mol/L).
On to `Fc1cccc(C2(CNC3CCSC3)CCOCC2)c1` (configuration not stated), for which the “Percent Effect” value is given as -47.45%.

With `OC1(CNCc2ccc(F)c(C(F)(F)F)c2)CCSCC1`, the “Percent Effect” value came to 54.72%.

For `COc1ccc(-c2ccccc2CCN)c(OC)c1`, the “Percent Effect” value is 80.76%.

For the molecule `Cc1ccccc1C1CCN(CCNC(=O)CS(C)(=O)=O)C1` (configuration not stated), the “Percent Effect” value is on record as -6.702%.

For the molecule `Nc1nnc(SCc2cc(=O)n3c4c(sc3n2)CCCC4)[nH]1`, the “Percent Effect” value is listed as -122.1%.

On to `CS(=O)(=O)N1CCC2(CC1)CN(CC1CCOC1)c1ccccc12.O=C(O)C(F)(F)F` (configuration not stated), for which the “Percent Effect” value is reported as -57.4%.

In the case of `OC1(CN2CCCC2)CCCN(Cc2c[nH]c(CC3CCCC3)n2)C1` (configuration not stated), the “Percent Effect” value is 36.89%.

Turning to `CC(C)Nc1nc2c(cc1C(=O)O)CCN(Cc1ccsc1)CC2.O=C(O)C(F)(F)F.O=C(O)C(F)(F)F`, the “Percent Effect” value was -107.1%.

For `CN(Cc1ccccc1-n1cccn1)c1nc(N)nc2c1CCNCC2`, the “Percent Effect” value is -16.16%.

As for `CC(C)(C)c1nccc(N2CCC(OCCN3CCCCC3)C2)n1` (configuration not stated), the “Percent Effect” value came to 62.36%.

For the molecule `Cc1cccc(N2CCOCC3(C2)CN(c2cnn(C)c2)C(=O)CO3)n1.O=C(O)C(F)(F)F` (configuration not stated), the “Percent Effect” value is -79.15%.

For `CN1CCCN(S(=O)(=O)c2cnn(C)c2)c2cc(Cl)ccc21`, the “Percent Effect” value was -19.46%.

As for `CCC1CN(CC(=O)NCCN2CCCC2)c2ccccc2S1` (configuration not stated), the “Percent Effect” value came to 62.37%.

As for `Cc1nc[nH]c1CN(Cc1ccccc1)Cc1nccs1`, the “Percent Effect” value was 74.62%.

As to `c1cc(-c2cscn2)cc(N2CCC(NCCc3cccs3)CC2)c1`, the “Percent Effect” value was 23.18%.

With `Cc1cnn(C2CN(CC(=O)NCc3ccccn3)C2)c1`, the “Percent Effect” value is on record as -188.5%.

Turning to `Cc1ccc(CSc2ncc(Br)c(C(=O)O)n2)cc1`, the “Percent Effect” value was -107.1%.

Turning to `c1ccc(-c2nc3c(c(NCCn4ccnn4)n2)CCNCC3)nc1`, the “Percent Effect” value is reported as 6.036%.

Consider `COCCN(Cc1ccccc1)C(=O)c1cnn(C)c1C`, for which the “Percent Effect” value is -75.6%.

On to `Cc1ccc2nc(CN(C)Cc3n[nH]c4c3CCCCC4)[nH]c2c1C`, for which the “Percent Effect” value was 85.65%.

As to `COC[C@]1(O)CCN(Cc2c[nH]c(CC3CCCC3)n2)CC1(C)C`, the “Percent Effect” value is recorded as 15.86%.

`Cn1nc(CN2CCCCC2)c2c1CN(C(=O)c1ccccc1)C2`: the “Percent Effect” value was -57.34%.

On to `CC(C)N1CCC(Cc2cc(-c3cc(F)ccc3C(=O)O)ncn2)C1` (configuration not stated), for which the “Percent Effect” value is on record as -123.1%.

For the molecule `O=C(O)C(F)(F)F.O[C@@H]1CCN(CC2CC2)[C@H]1Cc1ccccc1`, the “Percent Effect” value amounted to 63.26%.

As to `CC(C)OC(=O)N1CCC(c2nnc(Cn3ccnc3)n2C)CC1`, the “Percent Effect” value is listed as -243.5%.

With `CCc1ccc2nc(-c3cnn(C)c3)cc(C(=O)N3CCOCC3)c2c1`, the “Percent Effect” value is -101.2%.

In the case of `COc1ccc(CN)c(OC(F)F)c1.Cl`, the “Percent Effect” value was -30.28%.

For the molecule `Cc1cccc(N2CCOCC3(C2)CN(c2ccoc2)C(=O)CO3)n1.O=C(O)C(F)(F)F` (configuration not stated), the “Percent Effect” value is on record as 65.62%.

`CNC(=O)C1(CCCc2ccncc2)CCN1.O=C(O)C(F)(F)F` (configuration not stated): the “Percent Effect” value is recorded as -123.5%.

`CCOc1ccc(-c2cc(CCN)ccc2OC)cc1`: the “Percent Effect” value is -62.01%.

For `COc1cccc(OC)c1-c1ccnc2cc(CC(=O)N(C)C)nn12`, the “Percent Effect” value was -114.9%.

On to `Cc1cc(CNCC2(O)CCOCC2)ccc1Br`, for which the “Percent Effect” value was 44%.

On to `CCn1ncc2c1C(COC)CN(Cc1nccs1)C2` (configuration not stated), for which the “Percent Effect” value came out at -17.13%.

Consider `CN1CCN(S(=O)(=O)c2cccc(F)c2)c2cnccc21`, for which the “Percent Effect” value is reported as 11.1%.

Consider `CN1CCCCC1CCC(=O)NCCCn1ncc2ccccc21` (configuration not stated), for which the “Percent Effect” value is on record as -37.16%.

In the case of `CCN(C)C(=O)c1cccc(C(=O)N(C)Cc2cccc(O)c2)c1`, the “Percent Effect” value is -54.27%.

With `COCCNC(=O)c1cccnc1Oc1ccc(Cl)cc1`, the “Percent Effect” value is on record as -11.3%.

On to `COc1cc(C)sc1C(=O)NCCC(=O)N(C)c1ccccc1`, for which the “Percent Effect” value was 32.05%.

On to `CCc1n[nH]c(C2CN(C(=O)CCCn3cccn3)CCO2)n1` (configuration not stated), for which the “Percent Effect” value is -94.04%.

For the molecule `CC(C)NC(=O)CC1CC2(CCN(S(C)(=O)=O)CC2)c2ccccc21` (configuration not stated), the “Percent Effect” value came to -30.05%.

In the case of `COc1ccc2c(c1)C1(CCNCC1)CC2NC1CC1.Cl.Cl` (configuration not stated), the “Percent Effect” value is on record as -4.171%.

With `COc1ccc(-n2cc(CNC(=O)c3cscn3)nn2)cc1`, the “Percent Effect” value was -125.4%.

For the molecule `Fc1cnc(N2CCN3C[C@H](Oc4cccnc4)C[C@H]3C2)nc1.O=C(O)C(F)(F)F.O=C(O)C(F)(F)F.O=C(O)C(F)(F)F`, the “Percent Effect” value was -67.51%.

Turning to `CC1CCN(c2nc3ncc4c(c3c(=O)[nH]2)CC(C)(C)CC4=O)CC1`, the “Percent Effect” value was -163.1%.

For the molecule `COc1ccc(-c2c(C(C)C)nn3c(=N)c(C#N)n[nH]c23)cc1`, the “Percent Effect” value is on record as -149.3%.

For `CNC(C)Cc1ccccc1Sc1ccc(O)cc1.Cl` (configuration not stated), the “Percent Effect” value was determined as 87.88%.

With `CC(C)CC(C)NC1CCN(c2cccc(-c3cscn3)c2)CC1` (configuration not stated), the “Percent Effect” value is 51.64%.

Take `Cc1nc(CCNC(=O)C2CC(=O)N(C(C)C)C2)cs1` (configuration not stated): the “Percent Effect” value amounted to -69.29%.

`c1ccc2c(c1)COC1(CCCC1)N2`: the “Percent Effect” value is -67.59%.

In the case of `CCOCc1nc2c(c(N(C)Cc3nonc3C)n1)CCNCC2`, the “Percent Effect” value is given as 45.51%.

For `COc1ccccc1N1CCC(CNC(=O)CN2CSCC2=O)C1` (configuration not stated), the “Percent Effect” value is on record as -74.71%.

Consider `CN(Cc1cccnc1)C1CC2(CCN(C(=O)c3ccnnc3)CC2)C1`, for which the “Percent Effect” value is on record as -29.79%.

For the origin of these results see ChEMBL document CHEMBL3988442, “University of Dundee, Small-Polar-MMV Screening Library” (2021).
